Compound activity (PubChem BioAssay)
Compounds with a hit are over-represented: about 3.1% of the library has one in this group of screens.
SKKanGAS inh – SKKanGAS growth inhibition; S. pyogenes SKKanGAS, kanamycin growth, BacTiter-Glo, 6 h; inhibition, % at 7.5 µM; 300,000 compounds, 1.3% hits; AID 1662;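 active = mean replicate score, as percent of positive control median, at least 50; inconclusive = mean below 50 but one replicate at or above 50; inactive = mean and every replicate below 50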;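 also: strain carries kanamycin resistance gene driven by streptokinase promoter and grows in 40 µg/ml kanamycin; loss of luminescence reflects streptokinase promoter inhibition or plain growth inhibition; 0% = median of DMSO wells and 100% = positive control at its reference dose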
PP1 counter – counter-screen for PP5 inhibitors: inhibitors of human PP1-alpha. P62136. inhibition, % at 6.7 µM. 320,000 compounds, 0.9% hits. purified PP1alpha, OMFP fluorescence. AID 2235;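 active = inhibition above the mean inhibition of all tested compounds plus 3 SD, computed separately for each screening campaign, cut at about 15% in these data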
Target sequence (P62136 whole entry, looked up): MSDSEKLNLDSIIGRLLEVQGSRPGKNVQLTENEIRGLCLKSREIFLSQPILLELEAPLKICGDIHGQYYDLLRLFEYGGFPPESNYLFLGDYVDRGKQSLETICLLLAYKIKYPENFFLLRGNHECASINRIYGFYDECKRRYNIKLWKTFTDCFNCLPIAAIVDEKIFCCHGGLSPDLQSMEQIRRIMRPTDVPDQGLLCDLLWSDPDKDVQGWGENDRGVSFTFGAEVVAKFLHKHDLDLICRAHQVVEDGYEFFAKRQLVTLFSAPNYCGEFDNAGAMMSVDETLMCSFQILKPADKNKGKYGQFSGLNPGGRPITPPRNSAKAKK
Beta apoptosis – beta cell apoptosis inhibition | INS-1E cytokine-induced death, ATP luminescence, 48 h; percent of positive-control rescue, neutral wells zero | protection from apoptosis, % (no concentration beside the values) | 300,000 compounds, 0.8% hits | AID 435005;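 active = Every replicate reaches about 75%, or at least half do and their mean reaches it too, limit read from the data; inconclusive = At least half of replicates reach the limit but their mean does not; inactive = Under half of replicates reach the limit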;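 also: 0% = cytokine-treated negative control wells and 100% = positive control rescue; higher means more ATP so stronger rescue from cytokine killing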
PP5 inh – PP5 (human) phosphatase inhibition; 320,000 compounds, 0.18% hits; P53041; AID 1987; inhibition, % at 6.7 µM; purified PP5c, OMFP substrate fluorescence;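 active = inhibition above the campaign's mean inhibition across all tested compounds plus 3 SD, cut at about 9.5% in these data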;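 also: 0% = DMSO only and 100% = 100 µM cantharidin control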
CSC inhib – blocks cancer stem cells. cancer stem cell-like cells viability, luminescence. inhibition, % at 7.5 µM. 300,000 compounds, 1.1% hits; in the data active = inhibition above about 75%; inconclusive = no clear call, values can overlap the other calls; tested in HMLE shEcad cells
* = called active by the depositor; u = inconclusive; x = no result shown; ! = a repeat was not active.

SMILES	SKKanGAS inh	PP1 counter	Beta apoptosis	PP5 inh	CSC inhib
CCc1ccc(C2C(C#N)=C(N)C(C#N)(C#N)C3=CCC(C(C)(C)C)CC32)cc1 (stereo not given)	84.5*	8.1	3.8	5.2	14.1
COC(=O)c1ccc(NC(=O)CNC(=O)c2sc3ccccc3c2Cl)cc1	x	15.3*	6.1	2.2	x
O=C(N[C@@H]1CCC(=O)N(CC[C@H](Sc2ccc(Br)cc2)c2ccccc2)CC1)OCc1ccccc1	x	15.6*	1.3	2.8	34.0
Cc1cc(C)nc(SCc2ccc(C(=O)NNC(=O)Nc3cccc(Cl)c3)cc2)n1	9.3	6.9	-3.9	-3.4	110.6*
CC(CNc1nc2ccc(Cl)cc2n2cnnc12)c1ccccc1 (stereo not given)	3.8	7.0	13.8	-5.5	12.7
O=C(NC(=S)Nc1cc(Cl)ccc1O)c1cccc(Br)c1	108.4*	-1.3	3.4	1.1	27.4
Cc1cccc(C(=O)NCC(=O)N2CCC2)c1	x	-1.5	-5.9	2.6	x
O=C(O)CCC(=O)N1N=C(c2c(-c3ccccc3)c3cc(Cl)ccc3[nH]c2=O)CC1c1ccco1 (stereo not given)	2.9	3.2	-0.7	1.8	1.1
CCOC(=O)N1CCN(C(=O)c2ccc3c(c2)NC(=O)/C(=C\c2ccc(OC)c(OC)c2)S3)CC1	101.1*	1.4	x	3.6	3.9
CCCCCCCCOC(=O)c1c(CSC(=N)N)n(C)c2cc(Br)c(OC(C)=O)cc12	74.9*	16.5*	-1.5	2.7	76.3*
N#Cc1sc2nc3c(cc2c1N)CCCC3	-3.8	0.0	5.4	-1.0	1.6
Cc1cccc(N2C(=O)c3cccc4c(N(C)CCO)ccc(c34)C2=O)c1	5.8	-1.6	5.1	0.8	-18.6
CC(c1ccccc1)N1C(=O)/C(=C/c2ccncc2)SC1=S (stereo not given)	5.9	17.1*	x	4.2	85.4*
COc1ccc(CN(C)S(=O)(=O)c2nnc(NC(=O)c3ccccc3Br)s2)cc1	59.0*	-3.7	4.2	-0.6	29.7
c1ccc(-c2cc(-c3ccncc3)nc3ccc4ccccc4c23)cc1	100.1*	2.0	0.1	4.6	102.4*
CC(C)CC1Nc2ncnc(N3CCN(c4ccccn4)CC3)c2N(Cc2ccccc2)C1=O (stereo not given)	x	x	-0.8	x	x
Cc1ccc(NC(=O)CN(C)CC(=O)Nc2cccc(F)c2)cc1S(=O)(=O)N1CCCCCC1	7.4	2.5	-4.7	3.2	14.5
CCN(CC)CCN1c2ccccc2Sc2ccc3ccccc3c21	0.7	-2.4	106.4*	-1.5	58.6
Cc1cc(N2CCN(C)CC2)nc2ccc(NC(=S)N3CCN(c4ccc(Cl)cc4)CC3)cc12	-4.8	2.7	9.2	-0.3	109.1*
C=CCNc1ncnc2c1[nH]c1ccccc12	-2.9	3.3	5.5	-0.5	-14.1
FC(F)(F)c1nnc(-c2ccccc2)nc1Sc1ccc(Cl)cc1	26.9	-1.8	63.4	-1.1	80.5*
CCOC(=O)c1sc2ncnc(NCC(c3cccs3)N(C)C)c2c1C (stereo not given)	53.4*	-2.0	3.0	1.2	60.3
CCN(CC(=O)Nc1cc(Cl)ccc1C)C(=O)c1ccc2c(=O)n3c(nc2c1)CCC3	0.6	-4.7	0.0	-1.3	7.2
Cc1cc(NCc2ccccn2)n2ncc(-c3ccccc3)c2n1	65.8*	-1.9	50.0	0.0	-12.0
CCN(CC)c1ccc(S(=O)(=O)Nc2cc(Cl)ccc2Cl)cc1NC(=S)NC(=O)C1CCCC1	42.2	15.3*	x	1.8	99.5*
SMILES	SKKanGAS inh	PP1 counter	Beta apoptosis	PP5 inh	CSC inhib
Cc1onc(-c2ccccc2)c1C(=O)Nc1sc2c(c1C#N)CCC(C)C2 (stereo not given)	-0.7	1.6	19.3	1.2	139.1*
CCN(CC)S(=O)(=O)c1ccc(N/N=C/c2cc(OC)c(OC)cc2OC)nc1	-0.5	-1.3	-2.1	-1.5	-6.6
Cc1ccc(S(=O)(=O)Nc2cccc3ncccc23)s1	71.0*	-0.1	31.9	-1.0	-3.7
CNC(=O)CS(=O)(=O)CC(=O)Nc1cc(OC(C)C)c(Cl)cc1Cl	12.2	-1.4	-5.0	-1.2	x
NC(=O)C1CN(C(=O)c2cccc(S(=O)(=O)N3CCc4ccccc43)c2)c2ccccc2O1 (stereo not given)	x	0.8	-7.7	0.0	1.1
O=C1CC(c2ccc3c(c2)OCCO3)Oc2ccccc21 (stereo not given)	-1.1	-2.4	-6.1	2.0	-4.0
COc1ccc2nc(C)cc(N/N=C/c3ccccc3)c2c1	x	2.8	96.1*	1.8	96.9*
O=C(Nc1nc2ccccc2n1Cc1ccccc1)c1ccco1	55.4*	3.8	13.8	5.0	21.2
COC(=O)Nc1nn(-c2ccc(OC)cc2)c(=O)c(C#N)c1C	3.7	-6.1	1.4	2.5	-3.6
O=C1Nc2cc(C(=O)N3CCOCC3)ccc2S/C1=C\c1ccccc1	4.8	-1.3	0.8	-0.5	6.8
O=C(CSCc1c(F)cccc1F)Nc1ccccc1	1.9	-5.4	-0.5	0.5	-20.7
Cc1ccc(OCC(=O)NC2CCS(=O)(=O)C2)c(C)c1 (stereo not given)	-1.2	x	-1.3	x	-1.7
CC1CN(C(=O)c2ccc(OC3CCN(Cc4ccccn4)CC3)cc2)CCN1C (stereo not given)	-8.9	-9.3	-5.7	-4.3	24.0
Cc1ccccc1CN(C)CC(=O)Nc1ccccc1Oc1ccccc1	3.3	-3.1	-3.9	2.4	x
CC(/C=C1\SC(=S)N(CC(=O)O)C1=O)=C\c1ccccc1	3.9	2.5	-5.5	-1.0	-0.4
CCC(=O)NC(=S)Nc1cccc(Cl)c1N1CCCCC1	0.9	0.9	7.2	-0.9	85.4*
Cc1cccc(NC(=O)c2ccc(COc3ccc(Cl)cc3Cl)o2)n1	5.4	5.3	-7.4	5.5	104.0*
CC/C(=C(\c1ccccc1)c1ccc(OCCN(C)C)cc1)c1ccccc1	66.1*!	17.2*!	1.2	3.5	99.4*
CC1CCc2c(sc3nc(CN4CCN(S(=O)(=O)c5ccccc5[N+](=O)[O-])CC4)[nH]c(=O)c23)C1 (stereo not given)	10.8	15.9*	1.3	5.8	0.6
CC(CNC(=S)Nc1cc(F)cc(F)c1)CSc1ccc(Cl)cc1 (stereo not given)	54.6*	0.5	12.9	2.9	86.9*
COc1cc(C(=O)Oc2ccc(/C=N/NC(=O)c3ccncc3)cc2)cc(OC)c1OC	0.6	7.9	-2.3	-1.4	-22.3
CN(CC(=O)N1CCN(Cc2ccccc2)CC1)C(=O)Cc1ccc(Cl)c(Cl)c1	x	x	-16.2	x	-33.6
O=C(O)c1ccc(Oc2ccc(C(F)(F)F)cn2)cc1	-4.4	-2.4	x	1.4	2.3
CCCNC(=O)Cn1c(=O)/c(=C\c2ccc(-c3cccc([N+](=O)[O-])c3)o2)s/c1=C\C(=O)C(C)(C)C	23.4	15.9*	19.8	2.1	6.9
O=C(/C=C/NNC(=O)c1ccccc1)c1ccccc1	6.7	2.5	-4.5	1.0	-8.5
COc1ccc(C2C(C(C)=O)=C(O)C(=O)N2c2ccc(O)cc2)cc1 (stereo not given)	-4.3	-2.3	-10.9	0.5	-15.5
